# Assay outcomes as filed in PubChem BioAssay.
# HEK293 cAMP cs = raises cAMP in parental HEK293 cells, TSHR agonist counter-screen; parental HEK293 CNG cAMP sensor, membrane potential fluorescence; Potency, µM (highest dose often 57.1 µM), without a hit: top-dose activation, hits mostly activators; 73,000 tested, 2.5% active; AID 938; note: % of control where 0% means no effect; nearly all actives have a fitted effect of over 55% in size
#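 Parental HEK 293 cells stably expressing a cAMP-gated CNG channel were loaded with membrane potential dye containing 100 uM RO 20-1724 for 60 min. Compound added for 30 min; depolarization read as fluorescence intensity at 590 nm.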
# TSHR ag = activates the human thyroid stimulating hormone receptor; Potency, µM (doses to about 57.1 µM), for the others: at the top dose activation, usual class: activators; HEK293-CNG-TSHR cells (CNG channel as cAMP sensor), membrane potential dye, cAMP; P16473; 73,000 tested, 0.48% active; active = well fitted activation curve with a large enough effect in the main read-out, with a control signal flat, not every such curve was filed as active; inconclusive = small, poorly fitted or top-dose-only effect, or a change in a side signal; inactive = no such curve, though single readings can be large or run the other way; % of control where 0% means no effect;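 note: the control signal comes from parental cells without the receptor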
#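 HEK 293 cells stably expressing TSHR and a modified CNG channel, with CNG-only parental cells as counterscreen, were preloaded 60 min at room temperature with membrane potential dye containing 100 uM RO 20-1724. Compound exposure was 30 min, and depolarization was read as fluorescence at 590 nm.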
# GBA activity = human lysosomal glucosylceramidase modulation | P04062 | purified enzyme, resorufin glucoside fluorescence (screen aimed at inhibitors), 20 min | Potency, µM | 48,000 tested, 1.1% active | AID 360; in the data active = potency below about 15 µM; inconclusive = mostly about 16 µM to 33 µM;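 note: the screen sought inhibitors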
# Target sequence (P04062 whole entry, looked up): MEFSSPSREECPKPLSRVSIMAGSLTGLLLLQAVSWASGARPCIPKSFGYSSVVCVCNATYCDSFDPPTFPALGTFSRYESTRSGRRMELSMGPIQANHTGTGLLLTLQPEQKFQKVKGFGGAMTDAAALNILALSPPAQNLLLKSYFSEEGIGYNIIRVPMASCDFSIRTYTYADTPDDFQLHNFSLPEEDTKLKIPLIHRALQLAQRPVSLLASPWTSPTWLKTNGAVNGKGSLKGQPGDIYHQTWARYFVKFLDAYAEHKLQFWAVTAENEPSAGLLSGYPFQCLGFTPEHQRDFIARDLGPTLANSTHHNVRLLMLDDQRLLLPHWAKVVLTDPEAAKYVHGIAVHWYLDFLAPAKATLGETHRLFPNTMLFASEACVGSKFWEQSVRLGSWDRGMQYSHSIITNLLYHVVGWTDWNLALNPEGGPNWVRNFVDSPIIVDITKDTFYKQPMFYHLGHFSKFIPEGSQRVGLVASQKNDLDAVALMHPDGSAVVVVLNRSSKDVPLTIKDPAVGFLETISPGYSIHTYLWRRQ
#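 Compounds titrated against 0.2 nM normal enzyme, 30 uM resorufin beta-D-glucopyranoside substrate, citrate/phosphate buffer with taurocholate and tween-20, pH 5.9. Reaction ran 20 min at room temperature; fluorescence (Ex 548/Em 600) gave AC50.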
# Ub-GFP proteasome = inhibits proteasome, raising ubiquitin-GFP reporter fluorescence; 67,000 tested, under 10 active; Potency, µM (top dose mostly 45.9 µM), inactives show at the top dose activation (GFP accumulation), hits mostly activators; AID 526; Ubiquitin-GFP reporter cells, proteasome inhibition, GFP fluorescence; response scale: untreated = 0%, 10 µM MG-132 = 100%; active = well fitted activation curve with a large enough effect, not every such curve was filed as active; inconclusive = small, poorly fitted or top-dose-only effect, or another doubt; inactive = no such curve, though single readings can be large or run the other way
#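 U2OS cells expressing ubiquitin(G76V)-GFP, seeded overnight in 0.5% FBS medium, then treated 4 hr at 37 C across 46 uM to 2.9 nM. GFP-positive cells counted by laser cytometry (488 ex/515 em); %activity scaled between basal and 10 uM MG-132.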
# USP2a inhib = blocks human ubiquitin-specific protease USP2a; O75604; USP2a enzymatic assay, qHTS inhibition; Potency, µM (series often up to 38.3 µM), for inactives: at the top dose activity change, negative = inhibition, usual class: inhibitors; 60,000 tested, 0.1% active; AID 927; note: nearly all actives have a fitted effect of over 60% in size
#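 Coupled readout: USP2-cleaved Ub-PLA2 (20nM final) turns over NBD C6-HPC (20uM final), Ex 460nm/Em 535nm after 2.5 h, time-zero read flagging artifacts. Enzyme (20nM final, pH 8.0 Tris) given 30 min RT with compound first; NEM defines full inhibition.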
# PK Bst = pyruvate kinase (B. stearothermophilus) modulation | purified pyruvate kinase, luminescence ATP production; ribose 5-phosphate activator present at AC10 | 51,000 tested, 1.2% active | Potency, µM; in the data active = potency below about 11 µM; inconclusive = mostly about 12 µM to 25 µM;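 the screen sought inhibitors and activators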;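 note: scaled between full activation by ribose 5 phosphate and full inhibition by luteolin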
# The depositor's hits bear a star; i = inactive; ? = inconclusive; · = no result given; [ ] = another dose, or the depositor's remark. Most compounds without a hit are left out; they make up all but 4.1% or so of the library. Unless noted, calls come from the whole dose curve; as a rule, active = well fitted curve in the direction sought with a large enough effect; inconclusive = small, poorly fitted or top-dose-only effect, or another doubt; inactive = no such curve, though single readings can be large; an effect the other way counts as inactive or inconclusive. Potency is the fitted concentration of half-maximal effect.
SMILES,HEK293 cAMP cs,TSHR ag,GBA activity,Ub-GFP proteasome,USP2a inhib,PK Bst
CCOC(=O)Cn1c(CN2CCN(c3cccc(Cl)c3)CC2)nc2c1c(=O)[nH]c(=O)n2C,20µM*,?,·,8%,·,·
CCC(C)(C)OC,-4%,?,·,·,·,·
O=C1c2ccccc2C(Cc2ccnc(F)c2)(Cc2ccnc(F)c2)c2ccccc21,0.25µM*,?,·,·,·,·
c1cncc(-c2nc(NCc3ccco3)c3ccccc3n2)c1,25µM*,?,>77,9%,-2%,>57
COc1ccccc1NC(=O)c1ccccc1SC,18%,·,>77,5%,-5%,>57
O=C(CN1C(=O)c2cccc3cccc1c23)NCc1cccnc1,?,?,>77,12%,3%,i
CC[C@H](C)[C@@H]1O[C@]2(CC[C@@H]1C)C[C@H]1C[C@H](CC=C(C)[C@@H](O[C@H]3C[C@H](OC)[C@H](O[C@H]4C[C@H](OC)[C@H](O)[C@H](C)O4)[C@H](C)O3)[C@@H](C)C=CC=C3CO[C@@H]4[C@@H](O)C(C)=C[C@H](C(=O)O1)[C@@]34O)O2,-10%,·,·,-5%,22%,·
COc1ccc(-c2nnc3sc(CN4C(=O)c5ccccc5C4=O)nn23)cc1,12%,16µM*,·,4%,27%,>57
Cc1cc(NC(=O)COC(=O)c2ccc(S(=O)(=O)N3CCCc4ccccc43)cc2)no1,17%,16µM*,·,-2%,20%,>57
Cc1ccc(OCc2nnc(SCC(=O)Nc3sc(C)c(C)c3C#N)n2C)cc1,?,?,>77,5%,0%,>57
O=C(NCc1ccco1)C(c1cccs1)N(Cc1ccccc1)C(=O)Cn1nnc2ccccc21 (centres undefined),10µM*,?,>77,-6%,18%,>57
COc1ccc(C(c2nnnn2C2CCCC2)N2CCC(C)CC2)cc1 (centres undefined),20µM*,?,>77,-1%,-6%,>57
COC(=O)C/C=C/C(C)C(OC)c1ccccc1Br (centres undefined),5%[11.4 µM],9%[11.4 µM],·,·,·,·
Nc1nnnn1/N=C/c1ccccn1,·,·,·,·,·,>26
CC(C)(C)n1nnnc1C(c1cccs1)N1CCCc2ccccc21 (centres undefined),16µM*,?,·,2%,101%,>57
Clc1ccc(OCc2nnc(SCc3nc4ccccc4[nH]3)n2Cc2ccco2)cc1,28%,22%,>77,-2%,58%,>57
COC(=O)NC(CC(C)=O)c1ccco1 (centres undefined),-2%[11.4 µM],-3%[11.4 µM],·,·,·,·
CCc1c2c(nc3ccccc13)OC(C)C2 (centres undefined),9%,25%,·,·,·,·
CCCn1c(NC(=O)c2ccc(Cl)c(S(=O)(=O)N3CCCC3)c2)nc2ccccc21,16µM*,?,·,0%,24%,>57
O=c1cnc2cnc(N3CCNCC3)nc2n1C1CC1,?,?,·,8%,1%,·
O=c1c(-c2ccc(Cl)cc2)nc2cnc(N3CCOCC3)nc2n1-c1ccccc1,7%,-2%,·,2%,149%,·
CCC(C)NC(=O)CCC(=O)Nc1ccc2nc(N3CCOCC3)cc(C)c2c1 (centres undefined),6%,-2%[11.4 µM],6.1*,6%,0%,>57
N=c1n(Cc2ccccc2)c2ccccc2n1CC(O)c1ccco1 (centres undefined),6%,4%,>77,4%,53%,>57
COc1ccc(-c2cn3cc(C)ccc3n2)cc1OC,17%,12%,·,-1%,-3%,1.8*
CC1(CC(=O)O)O[C@H]2CCCCC[C@H]2O1 (some centres undefined) (tested in a mixture with another compound),13%[11.4 µM],6%[11.4 µM],·,-3%[9.17 µM],·,·
SMILES,HEK293 cAMP cs,TSHR ag,GBA activity,Ub-GFP proteasome,USP2a inhib,PK Bst
CCOC(=O)C1=NO[C@@]2(C=C(Br)C3(OCCCO3)[C@H]3O[C@H]32)C1,-9%[11.4 µM],-5%[11.4 µM],·,·,·,·
O=C(NCCN1CCCC1)c1ccc(Cc2nc3ccccc3[nH]2)cc1,-9%,-2%,·,·,·,·
COc1cccc(-n2nnc3c(=O)n(Cc4ccc(C)cc4)cnc32)c1,16µM*,?,>77,4%,1%,>57
COc1ccc(Oc2ncc3nc(CCc4ccccc4)c(=O)n(C[C@H]4CCCO4)c3n2)cc1,10µM*,?,·,1%,63%,·
C[C@]12CCC3c4ccc(OCC(=O)O)cc4CCC3C1CCC2=O (some centres undefined),1%[11.4 µM],-1%[11.4 µM],·,-6%[9.17 µM],·,·
CN=C1N[C@H](c2ccccc2)N(c2ccccc2)S1,11%,13%,·,-5%,·,·
COCCn1c(=O)c(-c2cc(F)cc(F)c2)nc2cnc(Nc3cccc(OC)c3)nc21,-3%,6%,·,2%,139%,·
c1ccc2c(c1)Cn1nnnc1-2,3%,2%,>77,-2%,6%,>57
N[C@@](CC(=O)O)(Cc1ccccc1)C(=O)O,1%[11.4 µM],8%[11.4 µM],·,-3%[9.17 µM],·,·
CC(C)=C1CCC(C)CC1=O (centres undefined),-11%,10%,·,·,·,·
Cc1cc(C)n(-c2nncc(-c3ccccc3)n2)n1,-16%,-2%,·,15%,0%,·
CC(C)Cn1c(SCC(=O)NC(=O)NC2CCCC2)nc2ccccc21,32µM*,?,?,13%,8%,>57
O=C(CC(=O)N1CCN(c2ccccn2)CC1)Nc1ccc2nc3n(c(=O)c2c1)CCCCC3,-6%,-3%,·,15%,·,·
Cc1ccccc1N1OC2C(=O)N(c3ccc(F)cc3)C(=O)C2C1c1ccccn1 (centres undefined),20µM*,?,>77,-3%,6%,>57
N#Cc1c(N2CCN(C(=O)c3ccco3)CC2)nc(-c2ccccc2)c2c1CCCC2,16µM*,?,·,-3%,?,·
COc1ccccc1-n1cnnc1SCC(=O)c1cc(C)n(Cc2cccs2)c1C,32µM*,?,·,-4%,18%,>57
COc1ccc(-c2csc(N(CC3CCCO3)C(=O)c3cccs3)n2)cc1 (centres undefined),16µM*,?,>77,1%,-17%,>57
CNC(=O)c1cc2cc(OC)ccc2oc1=N,9%,-1%,>77,-3%,-2%,·
Cc1cc(N2CCOCC2)nc2ccc(Cc3ccc4nc(N5CCOCC5)cc(C)c4c3)cc12,4%[11.4 µM],4%[11.4 µM],·,6%[9.17 µM],·,·
C/C(=N\NC(N)=S)c1ccc[nH]1,-1%[11.4 µM],-4%[11.4 µM],·,4%[9.17 µM],·,·
COc1ccc(NC(=O)c2ccc3c(c2)C(=O)N(Cc2cccnc2)C3=O)c(OC)c1,-5%,-7%,5*,-5%,3%,>57
COc1ccc2[nH]cc(CCNc3ncncc3-c3ccccc3OC)c2c1,3.2µM*,?,·,0%,106%,·
Cc1cc(N2CCCCC2)nc(SCc2ccc(C#N)cc2)n1,32µM*,?,>77,6%,-1%,>57
COc1ccc(Cn2c(-c3ccco3)nc3oc4cc(OC)ccc4c(=O)c3c2=O)cc1,-2%,3.2µM*,>77,3%,31%,>57
COc1ccc2oc(=N)c(C(=O)Nc3ccccc3)cc2c1,20%,15%,>77,-2%,-2%,8.2*
CCOC(=O)C(C)(C)[C@H](O)C(C)C,-6%[11.4 µM],7%[11.4 µM],·,-2%[9.17 µM],·,·
Clc1ccccc1-c1nc(NCc2cccs2)c2ccccc2n1,?,?,·,5%,25%,·
CCC(=O)N1CCN(c2ccccc2NC(=O)COc2cccc(C)c2)CC1,20µM*,?,>77,-3%,15%,>57
